Whole data set: some 35,000 sequences, median “fluorescence intensity (a.u.)” near 10,000, cut for the highest 2% near 52,000. For the sample, the highest values were picked, then their nearest neighbours and some sequences at random.
Molecular target: T1, OsWOX13 (Oryza sativa, UniProt Q5QMM3 1-267)
T1 sequence: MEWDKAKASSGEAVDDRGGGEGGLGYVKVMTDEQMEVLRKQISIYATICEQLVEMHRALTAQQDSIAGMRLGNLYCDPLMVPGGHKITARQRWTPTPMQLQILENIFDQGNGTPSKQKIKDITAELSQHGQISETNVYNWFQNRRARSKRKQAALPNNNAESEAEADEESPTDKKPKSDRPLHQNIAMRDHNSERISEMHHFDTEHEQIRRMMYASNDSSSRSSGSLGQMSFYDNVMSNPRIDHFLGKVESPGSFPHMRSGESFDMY
Experiment: protein-binding microarray (RPBM); PBS, 2% BSA, 51.3 ng/ul salmon testes DNA, 50 uM zinc acetate, 200 nM TF, 25 C, 1 h; high values mean tight binding
Conditions: protein: recombinant; tags: N-terminal polyhistidine and DsRed monomer fusion (pET32a); label: CyDye5-dUTP incorporated in the synthesized complementary strand; 3' TTTTT single-stranded linker to array surface; dsDNA, one strand shown
In short: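 For the binding signal, per-feature fluorescence intensity was read in arbitrary units on an Axon 4000B scanner. Before scanning, a 2% BSA-blocked custom Agilent array made double-stranded with Cy5-dUTP was washed after 1 h at 25 °C with 200 nM protein and 50 µM zinc acetate. The proteins were Ni–NTA-purified transcription factors with N-terminal polyhistidine and DsRed fusions, expressed in E. coli BL21-CodonPlus.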

| Sequence | binding signal |
| --- | --- |
| CTAATTAATCCGTTATTAGCACATATGTGTTACTGTAGCACGGAGTCACCTAGTGCAG | 12200 fluorescence intensity (a.u.) |
| TTAATTAATTAATTTTCTTCCTAAACATATCCGCTAATCCCGGAGTCACCTAGTGCAG | 53500 fluorescence intensity (a.u.) |
| TCACATTGATATTAATTAATCTAGATAAATATATATATGTCGGAGTCACCTAGTGCAG | 17200 fluorescence intensity (a.u.) |
| AGCGATTAGTAAGTGGATTGGATCTAACTAAGCTTGCTACCGGAGTCACCTAGTGCAG | 9310 fluorescence intensity (a.u.) |
| CGTAATTAGTAGGTTGATTACTATTTGCTAATCATAAGTGCGGAGTCACCTAGTGCAG | 65200 fluorescence intensity (a.u.) |
| TACTAAATTGACTATGGACGATTTAGAGCTCGTAGTTGGCCGGAGTCACCTAGTGCAG | 53600 fluorescence intensity (a.u.) |
| CCCTCAATCAGCTGGTCGGCTGGTCGCACACACCACGTTCCGGAGTCACCTAGTGCAG | 11500 fluorescence intensity (a.u.) |
| TAATGCTTAATTAATCTCAATATAATCGCGTGCTTTGTTTCGGAGTCACCTAGTGCAG | 7810 fluorescence intensity (a.u.) |
| TTCACAAATTTTGATGCGATGATTAGCTAAGGCATGTTCGCGGAGTCACCTAGTGCAG | 23500 fluorescence intensity (a.u.) |
| ACTAATCATCACATCGCTGTCTCAGATTCTCAGTGACAGACGGAGTCACCTAGTGCAG | 4120 fluorescence intensity (a.u.) |
| TAATGGTTTTCAGACAAATGGATAATTAAGCTGATAGCGACGGAGTCACCTAGTGCAG | 65400 fluorescence intensity (a.u.) |
| ATTCGTAACCACTTAATTACCCATTTATCCCCTTCTGATTCGGAGTCACCTAGTGCAG | 10600 fluorescence intensity (a.u.) |
| TCCACAGATTGAGGAATCCGAGCAACAAATATCCTAGTAGCGGAGTCACCTAGTGCAG | 11900 fluorescence intensity (a.u.) |
| CTCTCGATTGATTACCTAGTACTACTGCAATTCACATTGTCGGAGTCACCTAGTGCAG | 52200 fluorescence intensity (a.u.) |
| CAACCAATAAATTAGAACTCCATCTCGATCATGGTGTTATCGGAGTCACCTAGTGCAG | 4370 fluorescence intensity (a.u.) |
| GCTCCAATTTAATTTCAAAATGAATTTATATATTCATTGTCGGAGTCACCTAGTGCAG | 14100 fluorescence intensity (a.u.) |
| GATGTGATTGAAAGTTTGTGTGTGTATGACAGTTTGATGTCGGAGTCACCTAGTGCAG | 61700 fluorescence intensity (a.u.) |
| TCATTAATTAATTAATTACAGTGGTAGATGATGATGTAGTCGGAGTCACCTAGTGCAG | 64000 fluorescence intensity (a.u.) |
| ATTAATCCATAATTAGCAAATGTTTACTGTAGCATCACATCGGAGTCACCTAGTGCAG | 13800 fluorescence intensity (a.u.) |
| AACAATTGATTAGTACAAAATGGTACTTCCTCCGTTTCACCGGAGTCACCTAGTGCAG | 56600 fluorescence intensity (a.u.) |
| ATAACATTATCATTATAGACATTGATATATGAGATAATAGCGGAGTCACCTAGTGCAG | 6010 fluorescence intensity (a.u.) |
| GAATAATTACCGAAAAGGCAATTAATTAGTGACAGGGAGTCGGAGTCACCTAGTGCAG | 26200 fluorescence intensity (a.u.) |

| Sequence | binding signal |
| --- | --- |
| ACTAATTATAAATCAGAACGATTTATTAACTACTCAATAACGGAGTCACCTAGTGCAG | 24400 fluorescence intensity (a.u.) |
| AATAATGATAACTGATAAGGGTTTGTTTAGTCTGGATGAACGGAGTCACCTAGTGCAG | 18800 fluorescence intensity (a.u.) |
| AAAGATTGAAACTCTGAACATTTAGGACAACGAACATCATCGGAGTCACCTAGTGCAG | 14000 fluorescence intensity (a.u.) |
| ATGGGTGATTAATCCTAGAATAATGTATCTAGACAGAATCCGGAGTCACCTAGTGCAG | 4120 fluorescence intensity (a.u.) |
| ATTTAATTTAATTTAATTGTTCCTCCTCTTCTTCTTCTCTCGGAGTCACCTAGTGCAG | 41000 fluorescence intensity (a.u.) |
| TCTGACCATTATTAATTTCTAGCAACTAGCAATTTTGTGCCGGAGTCACCTAGTGCAG | 6120 fluorescence intensity (a.u.) |
| GATAACGTGGCCAAATTATATCAGACGTTCATGTTTAGATCGGAGTCACCTAGTGCAG | 5800 fluorescence intensity (a.u.) |
| AATTAAATAAATTATAATTTATTTTATTGAGATTTGATTTCGGAGTCACCTAGTGCAG | 41300 fluorescence intensity (a.u.) |
| AGTCACTTGATTTGCTTTATCATAGAGCTTGATGAGATCCCGGAGTCACCTAGTGCAG | 24900 fluorescence intensity (a.u.) |
| GGCCAGTAATTAACCATATTTATCATTTAAACTACTCAGTCGGAGTCACCTAGTGCAG | 9040 fluorescence intensity (a.u.) |
| GTCGAAAATTATATCGGAATTAGCAGAGTGTGGCATAGCACGGAGTCACCTAGTGCAG | 4260 fluorescence intensity (a.u.) |
| TAAGTAGATCGAAAATGTTTCAATCATTTAAATCAGGCGTCGGAGTCACCTAGTGCAG | 4180 fluorescence intensity (a.u.) |
| TCTCCAAGATTGATCCGCATCTCCAACTAAACCCTCTCCTCGGAGTCACCTAGTGCAG | 7230 fluorescence intensity (a.u.) |
| ACACACAGCGGCAAAATTGACACATTACACATCAGGAATCCGGAGTCACCTAGTGCAG | 5060 fluorescence intensity (a.u.) |
| TTATTTGTTTTGTTTGTGATTTGCTTTATTATCAAAAGTACGGAGTCACCTAGTGCAG | 4600 fluorescence intensity (a.u.) |
| CACCCAATCACAATCCAACCCACGCCATTGCAACCAAATTCGGAGTCACCTAGTGCAG | 4130 fluorescence intensity (a.u.) |
| ATTACATACCTGATTGAGTTGGTACTACAAGGCAGGGAGCCGGAGTCACCTAGTGCAG | 16400 fluorescence intensity (a.u.) |
| CAATAATTGAGTGATTTGGCCCAGTCCAGGAACTAGTAAGCGGAGTCACCTAGTGCAG | 56100 fluorescence intensity (a.u.) |
| ACTTAATTAACTTGGTTCTTCCTTTAATTTCTAGCTATATCGGAGTCACCTAGTGCAG | 50100 fluorescence intensity (a.u.) |
| AGCCTAATTAATCCGATATTAGTAAATGTTTACTGTAGCACGGAGTCACCTAGTGCAG | 15000 fluorescence intensity (a.u.) |
| TAAATTAATTAATTAGGTATAAATGTAATTAAGCACATCGCGGAGTCACCTAGTGCAG | 55000 fluorescence intensity (a.u.) |
| TTGGAAGTTTGATTGAAATTGGAACGATGTGACGGGAAAGCGGAGTCACCTAGTGCAG | 23300 fluorescence intensity (a.u.) |

Source: PMC7819943, “Rice protein-binding microarrays: a tool to detect cis-acting elements near promoter regions in rice”
